These results are taken from PubChem BioAssay (NCI).

SMILES strings stand for the structures. The panel holds about 83,000 compounds, 20% with a hit somewhere; the sample as a whole holds those more often.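 Negative percent growth values reflect cell death: -40 means 40% of the cells present at the start died, and -100 means all died.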 Active and inactive are the calls of the source. Rule for the calls: active = growth percent below 10; inactive = the rest.

In this assay the test system is RPMI-8226 leukemia. Briefly: NCI-60 one-dose screen, 48 h (100 = growth as untreated, 0 = no growth, -100 = all killed). As to conditions: 10 µM unless noted.
For `ClC(Cl)c1nc(-c2cccs2)n2nc(-c3ccccc3)cc2n1`, the growth was -25.6% (active).

On to `O=C(COc1ccc(C2SCC(=O)N2c2ccccc2)cc1)c1ccccc1` (stereo unspecified), for which the growth was 91.9% (inactive).

With `c1ccc(-c2n(Cc3ccc4ccccc4c3)c3c4ccccc4c4ccccc4c3[n+]2Cc2ccc3ccccc3c2)cc1`, the growth was -35.1% (active).

As to `O=C1[C@@H]2Cc3c([nH]c4ccccc34)[C@H](c3c(Cl)cccc3Cl)N2C(=O)CN1C1CCN(Cc2c(F)cccc2F)CC1`, the growth is 67.9% (inactive).

Regarding `NCCN1CCN(c2nc(-c3ccccc3)nc3nc(-c4ccccc4)oc23)CC1`, the growth was -27.9% (active).

Turning to `C/C(=C(/C)C1CC1CCN(C(=O)c1ccccn1)S(=O)(=O)c1ccc(C)cc1)C1CCCCC1` (stereo unspecified), the growth is 92.2% (inactive).

`Cc1nn(-c2ccccc2)cc1/C=N/Nc1nc(Nc2ccccc2)nc(Nc2ccc(S(N)(=O)=O)cc2)n1`: the growth was -23.1% (active).

Turning to `Brc1cccc(/C=N/Nc2nc(N/N=C/c3cccc(Br)c3)nc(N3CCOCC3)n2)c1`, the growth is 34.2% (inactive).

In the case of `COc1cc(/C=C2\SC(=O)NC2=O)ccc1OCC(=O)Nc1ccc(C(=O)/C=C/c2cc3ccccc3nc2Cl)cc1`, the growth was -1.87% (active).

Turning to `O=c1oc2ccc(-c3ccc(F)cc3F)cc2c(=O)n1-c1ccc(F)c(F)c1`, the growth is -19.1% (active).

On to `CC[C@@](C)(NC(=O)C(C)(C)NC(=O)[C@@H](NC(=O)[C@@H]1CCCN1C(=O)C(C)(C)NC(=O)[C@H](CC(C)C)NC(=O)CNC(=O)C(C)(C)NC(=O)[C@@H](NC(=O)C(C)(C)NC(=O)[C@H](CCC(N)=O)NC(=O)[C@H](C)NC(=O)C(C)(C)NC(=O)[C@H](C)NC(=O)C(C)(C)NC(=O)[C@@H]1CCCN1C(=O)C(C)(C)NC(C)=O)C(C)C)C(C)C)C(=O)N[C@@H](CCC(N)=O)C(=O)N[C@@H](CCC(N)=O)C(=O)N[C@H](CO)Cc1ccccc1`, for which the growth is -10.5% [4.25 µM] (active).
